From PubChem BioAssay
Pf growth 48h: inhibits P. falciparum growth in the first generation, 48 h; P. falciparum luciferase growth in erythrocytes, 48 h; Potency, µM (titrated, usually from 28.7 µM), hits mostly inhibitors; 310,000 compounds, 5.9% hits
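Luminescence readout; reporter = integrated firefly luciferase in P. falciparum. RBC culture at 2% hematocrit, 0.1% parasitemia final, 37 C/5% CO2; decreased signal taken as growth inhibition.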
Pf growth 96h: P. falciparum growth inhibition at 96 hour, primary screen for plastid delayed-death inhibitors | P. falciparum luciferase reporter growth, 96 h | AID 504834 | Potency, µM (doses to about 28.7 µM), most hits filed as inhibitors | 320,000 compounds, 6.9% hits
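Readout is luminescence from an integrated firefly luciferase in P. falciparum. Red cells, 2% hematocrit and 0.05% parasitemia final, were cultured with compound through two parasite generations (96 hours) at 37 C, 5% CO2.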
Vaccinia Venus: inhibitors of vaccinia virus (Venus reporter). Vaccinia virus Venus reporter expression, fluorescence. Potency, µM (series often up to 36.5 µM), usual class: inhibitors. 330,000 compounds, 0.46% hits. AID 720580; calls by dose curve; tested in A549 cells; also: nearly all actives have a fitted effect of over 30% in size
HCV inhibitor: inhibitors of hepatitis C virus infection. Huh7.5.1 HCVcc-Cre infection, luciferase reporter, 44 h. Potency, µM (series often up to 41.8 µM), most hits filed as inhibitors. 340,000 compounds, 3.4% hits. AID 651820
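Compounds are dispensed onto cells plated 4 h earlier at 1,000 per well, with HCVcc-Cre virus (about 0.5 moi) added next. Following 44 h of culture, luminescent signal is measured for 15 sec after 15 min with substrate at room temperature.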
VACV mCherry inh: inhibitors of vaccinia virus infection (mCherry reporter signal). Vaccinia virus mCherry reporter infection, fluorescence. Potency, µM (highest dose often 36.5 µM), most hits filed as inhibitors. 310,000 compounds, 0.63% hits. AID 720579; calls by dose curve; tested in A549 cells; also: nearly all actives have a fitted effect of over 35% in size
NS1 function inh: influenza NS1 inhibition; 270,000 compounds, 0.4% hits; Potency, µM (top dose mostly 46.1 µM); calls by dose curve; also: actives are rising curves; nearly all actives have a fitted effect of over 50% in size
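Compounds were scored for reversing the slow growth caused by influenza A NS1 in S. cerevisiae, measured by optical density at 600 nm. Assay medium contained 2% galactose at pH 6.0; NS1-free yeast of the same strain were the positive control.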
A number is an active result. In the library only some 11% were active in any assay of this set; here they are far more common. Unless noted, calls follow the shape of the dose curve; as a rule, active = well fitted inhibition curve with a large enough effect; inconclusive = small, poorly fitted or top-dose-only effect, or another doubt; inactive = no such curve, though single readings can be large or run the other way.

Results for CN(CC(=O)Nc1ccc(Cl)cc1)c1ccc(S(=O)(=O)N2CCCCC2)cc1[N+](=O)[O-] ?
Pf growth 48h: inconclusive; Pf growth 96h: 2.94µM; Vaccinia Venus: inconclusive; HCV inhibitor: 12.6µM; VACV mCherry inh: inactive; NS1 function inh: inactive

How did Cc1ccc(C2CC(c3cccs3)=NN2C(=O)CSC2=NCCS2)cc1 (configuration not stated) do in these assays?
Pf growth 48h: 10.4µM; Pf growth 96h: 11.7µM; HCV inhibitor: inconclusive; NS1 function inh: inactive

How did COC(=O)Cc1[nH]n(-c2nc3ccccc3s2)c(=O)c1C(C)=O do in these assays?
Pf growth 48h: inactive; Vaccinia Venus: inactive; HCV inhibitor: inactive; NS1 function inh: inactive

Results for CCN1C(=NCCc2ccccn2)N[C@@H](c2cccc(C(F)(F)F)c2)C(C(=O)OC)=C1C ?
Pf growth 48h: inconclusive; Pf growth 96h: inactive; Vaccinia Venus: inactive; HCV inhibitor: inactive; VACV mCherry inh: inactive; NS1 function inh: inactive

How did CCOC(=O)N1CCc2c(sc3nc(SC(C)C)n(N)c(=O)c23)C1 do in these assays?
Pf growth 48h: inconclusive; Pf growth 96h: 12µM; Vaccinia Venus: inactive; HCV inhibitor: inactive; VACV mCherry inh: inactive; NS1 function inh: inactive

Results for Cc1ccc(C)c(-c2cc(C(=O)Nc3nccs3)c3ccccc3n2)c1 ?
Pf growth 48h: inconclusive; Pf growth 96h: 1.9µM; HCV inhibitor: inconclusive; NS1 function inh: inactive

How did CCN(CC(=O)Nc1ccc(S(=O)(=O)N2CCCC2)cc1)Cc1ccccc1 do in these assays?
Pf growth 48h: 13.1µM; Pf growth 96h: inconclusive; Vaccinia Venus: inactive; HCV inhibitor: inactive; VACV mCherry inh: inactive

How did Cc1ccc(OCC(=O)NC2CCCCCC2)cc1C do in these assays?
Pf growth 48h: inactive; Pf growth 96h: 10µM; HCV inhibitor: inactive; NS1 function inh: inactive

Results for CCOC(=O)C1CCCN(C2=NC(=O)/C(=C/c3ccc(OC)cc3)S2)C1 (configuration not stated) ?
Pf growth 48h: 10µM; Pf growth 96h: inconclusive; HCV inhibitor: inactive; NS1 function inh: inactive

Results for COc1cccc(C2C3=C(CCCC3=O)Nc3nc(-c4cc(OC)c(OC)c(OC)c4)nn32)c1 (configuration not stated) ?
Pf growth 48h: inconclusive; Pf growth 96h: inconclusive; HCV inhibitor: inactive; NS1 function inh: inactive

How did O=c1[nH]c(CN2CCN(C/C=C/c3ccccc3)CC2)nc2ccccc12 do in these assays?
Pf growth 48h: inactive; HCV inhibitor: inactive; NS1 function inh: inactive

Results for COc1ccc(OC)c(NC(=O)c2cccc(N3C(=O)C4C5CCC(C5)C4C3=O)c2)c1 (configuration not stated) ?
Pf growth 48h: inactive; Pf growth 96h: inactive; Vaccinia Venus: inactive; VACV mCherry inh: inactive; NS1 function inh: inactive

How did Cc1nc2cc(-c3ccccc3)nn2c(C)c1CCC(=O)NCc1ccco1 do in these assays?
Pf growth 96h: inconclusive; Vaccinia Venus: inactive; HCV inhibitor: inactive; VACV mCherry inh: inactive; NS1 function inh: inactive

Results for CN(CCc1ccccn1)C(=O)CCC1CCCN(C(=O)c2c3c(nn2C)CCCC3)C1 (configuration not stated) ?
Pf growth 48h: inactive; Pf growth 96h: 8.3µM; Vaccinia Venus: inactive; HCV inhibitor: inactive; VACV mCherry inh: inactive; NS1 function inh: inactive

Results for Cc1cc(O)c(-c2cc(C(=O)NCc3ccc4c(c3)OCO4)[nH]n2)cc1C ?
Pf growth 48h: inactive; Pf growth 96h: inconclusive; HCV inhibitor: inactive; NS1 function inh: inactive

How did CC1(C)CC(NC(=O)COc2ccc(Cl)cc2Cl)CC(C)(C)N1 do in these assays?
Pf growth 48h: inactive; Pf growth 96h: inactive; Vaccinia Venus: inactive; HCV inhibitor: inconclusive; VACV mCherry inh: inactive; NS1 function inh: inactive

Results for CCOC(=O)C(CC)(CCC(=O)O)c1csc(Nc2ccc(C)cc2)n1 (configuration not stated) ?
Pf growth 48h: inactive; Pf growth 96h: inactive; Vaccinia Venus: inactive; HCV inhibitor: inactive; VACV mCherry inh: inactive; NS1 function inh: inactive

Results for Nc1c(Cl)cc(C2=NCCn3c2c2ccc([N+](=O)[O-])cc2[n+]3[O-])cc1Cl ?
Pf growth 48h: 13.1µM; Pf growth 96h: inconclusive; Vaccinia Venus: inconclusive; HCV inhibitor: 10µM; VACV mCherry inh: inconclusive

Results for COc1ccc(NC(=O)CC(C)C)c(OC)c1 ?
Pf growth 96h: inactive; Vaccinia Venus: inactive; HCV inhibitor: inactive; NS1 function inh: inactive

Results for COc1cccc(-n2c(/C=C/c3ccccc3O)nc3ccccc3c2=O)c1 ?
Vaccinia Venus: inactive; VACV mCherry inh: inconclusive

Results for COc1ccc2c(c1)C(=O)/C(=C/C=C/c1ccccc1)CC2 ?
Pf growth 48h: inconclusive; Pf growth 96h: 2.3µM; HCV inhibitor: inactive; NS1 function inh: inactive

How did COc1ccc(NC(=S)NNc2ccc([N+](=O)[O-])cc2S(=O)(=O)Nc2ccc(C)cc2C)cc1 do in these assays?
Pf growth 48h: inactive; Pf growth 96h: inconclusive; Vaccinia Venus: inactive; HCV inhibitor: 14µM; VACV mCherry inh: inactive; NS1 function inh: inactive

Results for Cc1cc(OCC(=O)NC2CC(C)(C)NC(C)(C)C2)c(C)cc1Br ?
Pf growth 48h: inconclusive; Pf growth 96h: inactive; Vaccinia Venus: inactive; HCV inhibitor: 10µM; VACV mCherry inh: inactive; NS1 function inh: inactive

Results for CCc1ccc(/C=C2/Sc3ccccc3N(CC(=O)NCC3CCCO3)C2=O)cc1 (configuration not stated) ?
Pf growth 48h: inactive; Pf growth 96h: inconclusive; HCV inhibitor: 10µM; NS1 function inh: inactive

How did CC1(C)CSC(C)(C)C(=O)N1 do in these assays?
Vaccinia Venus: inactive; HCV inhibitor: inactive; VACV mCherry inh: inactive

Results for CSc1nc(C)c(C(=O)C[n+]2ccccc2)cc1C#N ?
Pf growth 48h: inconclusive; Pf growth 96h: inactive; HCV inhibitor: inactive; NS1 function inh: inactive

Results for CCn1nc(C(=O)Nc2ccc(Cl)c(S(=O)(=O)N3CCOCC3)c2)c2ccccc2c1=O ?
Pf growth 48h: 10µM; Pf growth 96h: inconclusive; Vaccinia Venus: inactive; HCV inhibitor: 11µM; VACV mCherry inh: inactive

Results for O=c1[nH]c2ccc(S(=O)(=O)N3CCCCC3)cc2o1 ?
Pf growth 48h: inactive; Pf growth 96h: 10.4µM; Vaccinia Venus: inactive; HCV inhibitor: inactive; VACV mCherry inh: inactive; NS1 function inh: inactive

How did Cc1ccc2cc(-c3noc(C4CCCCC4)n3)c(=O)[nH]c2c1 do in these assays?
Pf growth 48h: inactive; Pf growth 96h: inactive; Vaccinia Venus: inactive; HCV inhibitor: inactive; VACV mCherry inh: inactive; NS1 function inh: inactive

What do the screens show for `CC(C)(C)c1cc(CN2CCN(CCO)CC2)cc(C(C)(C)C)c1O`?
Pf growth 48h: inactive; Pf growth 96h: inconclusive; Vaccinia Venus: inactive; HCV inhibitor: inactive; VACV mCherry inh: inactive; NS1 function inh: inactive

How did CCn1c2ccccc2c2cc(NC(=O)COC(=O)c3cc(Cl)c(N)cc3OC)ccc21 do in these assays?
Pf growth 48h: inactive; Pf growth 96h: inactive; HCV inhibitor: inconclusive; NS1 function inh: inactive

What do the screens show for `CC(C)COC(=O)N(C)C[C@@H]1OCc2cnnn2CCCC(=O)N([C@@H](C)CO)C[C@@H]1C`?
Vaccinia Venus: inactive; VACV mCherry inh: inactive

What do the screens show for `CCOC(=O)c1ccc(N2C(=O)CC(SCC(N)C(=O)OCC)C2=O)cc1` (configuration not stated)?
Pf growth 48h: 10.4µM; Pf growth 96h: inactive; Vaccinia Venus: inactive; HCV inhibitor: inactive; VACV mCherry inh: inactive; NS1 function inh: inactive
